Hits are enriched below; roughly 2.9% of the tested compounds scored in any of these assays.
Nrf2 activator: Nrf2 pathway activation; 0.31% of 410,000 active; AID 624171; Potency, µM (series often up to 46.1 µM), most hits filed as activators; AREc32 ARE-luciferase reporter (MCF7-derived line), luminescence, 24 h; note: nearly all actives have a fitted effect of over 65% in size
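Quantitative high-throughput format: AREc32 reporter cells, 1000 per well, received compound by pin transfer and were incubated 24 hr at 37 deg C, 5% CO2, before Steady-Glo luminescence detection.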
ATXN2 expr inh: inhibitors of ATXN2 expression. Potency, µM (doses to about 57 µM), hits mostly inhibitors. HEK-293 ATXN2-luciferase reporter, luminescence, 24 h. 0.72% of 360,000 active. AID 1745845; note: nearly all actives have a fitted effect of over 55% in size
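qHTS (up to 57 uM final) was run with 24 h compound exposure of reporter cells at 37 °C. Each well was multiplexed: SteadyGlo luminescence measured ATXN2-luciferase expression after a fluorogenic Gly-Phe-AFC viability readout (25 uM final).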
ATXN viability: reduces viability in counter-screen for ATXN expression inhibitors; AID 651635; S2 cells (HEK-293 line with an ATXN2-luciferase reporter) viability, CellTiter-Fluor protease fluorescence, 24 h; Potency, µM (highest dose often 56.7 µM), most hits filed as cytotoxic; 0.49% of 400,000 active; note: nearly all actives have a fitted effect of over 40% in size
Nrf2 inh: inhibitors of Nrf2 signaling; AID 504444; Potency, µM (series often up to 46 µM), most hits filed as inhibitors; 2.1% of 360,000 active; A549 ARE-Fluc reporter, luciferase luminescence, 18-24 h; note: nearly all actives have a fitted effect of over 60% in size
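Cells were seeded and rested 2 h, then exposed to compounds for 18-24 h. CellTiter-Fluor was read first as a viability measure. BugLite was added 15 min before the final luminescent read of ARE-luciferase activity in A549 cells.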
A549 viability: kills or reduces viability of A549 cells in Nrf2 counter-screen. A549 ARE-Fluc cells, CellTiter-Fluor viability, 18-24 h. Potency, µM (top dose mostly 46 µM), most hits filed as inhibitors. 0.16% of 390,000 active. AID 504648
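Cytotoxicity counterscreen: CellTiter-Fluor fluorescence was measured in A549 ARE_Fluc cells after 18-24 h of compound exposure in a concentration series. The subsequent BugLite luminescent read reports ARE-luciferase activity.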
Numbers stand for hits; [ ] = remark or other dose. Calls come from the whole dose curve; as a rule, active = well fitted curve in the direction sought with a large enough effect; inconclusive = small, poorly fitted or top-dose-only effect, or another doubt; inactive = no such curve, though single readings can be large; an effect the other way counts as inactive or inconclusive.

Results for O=C1NC2c3c(I)sc(I)c3C(=O)C2O1 (stereo not drawn) ?
Nrf2 activator: 11µM; ATXN2 expr inh: inconclusive; Nrf2 inh: inconclusive; A549 viability: inactive

What do the screens show for `O=C(COc1ccc(Br)cc1)Nc1ccc(CN2CCOCC2)cc1`?
Nrf2 activator: inactive; ATXN2 expr inh: inactive; ATXN viability: inactive; Nrf2 inh: 23µM; A549 viability: inactive

What do the screens show for `S=c1[nH]nc(-c2cc(-c3ccccc3)n[nH]2)n1/N=C/c1ccccc1`?
Nrf2 activator: inactive; ATXN2 expr inh: inactive; ATXN viability: inactive; Nrf2 inh: inactive; A549 viability: inactive

Results for CCCCC[C@@H](C)N1C[C@@H](COCc2ccccc2)Oc2cc(N3CC[C@@H](N(C)C)C3)ccc2S1(=O)=O ?
Nrf2 activator: inactive; ATXN2 expr inh: inconclusive; ATXN viability: 28µM

What do the screens show for `Cc1cccc(C)c1NC(=O)CSc1nnc(-c2ccco2)n1N`?
Nrf2 activator: inactive; Nrf2 inh: inactive; A549 viability: inactive

How did O=C(O)c1ccccc1Nc1ccc([N+](=O)[O-])cc1C(=O)O do in these assays?
Nrf2 activator: inactive; ATXN2 expr inh: inactive; ATXN viability: inactive; Nrf2 inh: inactive; A549 viability: inactive

How did Cc1ccc(Cl)cc1Nc1nc(-c2sc(NC(=O)C(C)(C)C)nc2C)cs1 do in these assays?
Nrf2 activator: inactive; ATXN2 expr inh: inactive; ATXN viability: inconclusive; Nrf2 inh: 12µM; A549 viability: inactive

How did Cc1ccnc(NC(=O)c2cccc(S(=O)(=O)N3CCN(c4ccccc4)CC3)c2)c1 do in these assays?
Nrf2 activator: inactive; ATXN2 expr inh: inactive; ATXN viability: inactive; Nrf2 inh: inconclusive; A549 viability: inactive

How did O=C(c1ccc(S(=O)(=O)NCC2CCCO2)cc1)N1CCN(c2ccccc2F)CC1 (stereo not drawn) do in these assays?
Nrf2 activator: inactive; ATXN2 expr inh: inactive; ATXN viability: inactive; Nrf2 inh: inactive; A549 viability: inactive

How did O=C(Nc1c(C(=O)N2CCN(c3ccccc3F)CC2)oc2ccccc12)c1ccco1 do in these assays?
Nrf2 activator: inactive; ATXN2 expr inh: inactive; ATXN viability: inactive; Nrf2 inh: inconclusive; A549 viability: inactive

Results for O=C1c2[nH]nc(-c3ccccc3O)c2C(c2cccc(Br)c2)N1Cc1ccncc1 (stereo not drawn) ?
Nrf2 activator: inactive; ATXN2 expr inh: inconclusive; ATXN viability: 11µM; Nrf2 inh: inactive; A549 viability: inactive

What do the screens show for `c1ccc(N2CCN(c3c4c(nc5ncnn35)CCC4)CC2)cc1`?
Nrf2 activator: inactive; ATXN2 expr inh: inactive; ATXN viability: inactive; Nrf2 inh: 12µM; A549 viability: inactive

What do the screens show for `COc1ccc(C(=O)CN2C(=O)c3ccccc3S2(=O)=O)cc1`?
Nrf2 activator: inactive; ATXN2 expr inh: 0.501µM; ATXN viability: inactive; Nrf2 inh: inconclusive; A549 viability: inactive

How did COC(=O)C(NC(C)=O)(Nc1ccc(Br)cn1)C(F)(F)F (stereo not drawn) do in these assays?
Nrf2 activator: inactive; ATXN2 expr inh: inactive; ATXN viability: inactive; Nrf2 inh: inactive; A549 viability: inactive

Results for CCCCn1c(N)c(N(CCC(C)C)C(=O)c2ccc(-c3ccc([N+](=O)[O-])cc3)o2)c(=O)[nH]c1=O ?
Nrf2 activator: inactive; ATXN2 expr inh: 14µM; Nrf2 inh: inactive; A549 viability: inactive

Results for CC1(C)CC1C(=O)Nc1ccc([N+](=O)[O-])cc1Br (stereo not drawn) ?
Nrf2 activator: inactive; ATXN2 expr inh: inactive; ATXN viability: inactive; Nrf2 inh: inactive; A549 viability: inactive

What do the screens show for `Cc1ccc2[nH]c(=O)cc(C(=O)OCC(=O)c3ccccc3)c2c1`?
Nrf2 activator: inactive; ATXN2 expr inh: inactive; ATXN viability: inactive; Nrf2 inh: inactive; A549 viability: inactive

What do the screens show for `Cc1cc(C)c(NC(=O)CSc2nnc(CNC(=O)c3ccccc3F)o2)c(C)c1`?
Nrf2 activator: inactive; ATXN2 expr inh: inactive; ATXN viability: inactive; Nrf2 inh: inactive; A549 viability: inactive

Results for Cc1ccc(Cn2c(=O)c3cccnc3n(CC(=O)Nc3cccc(C(F)(F)F)c3)c2=O)cc1 ?
Nrf2 activator: inactive; ATXN2 expr inh: inactive; ATXN viability: inactive; Nrf2 inh: 5.8µM; A549 viability: inactive

What do the screens show for `CN(C)CCCN(C(=O)c1ccc(S(=O)(=O)N2CCc3ccccc3C2)cc1)c1nc2ccc(F)cc2s1`?
Nrf2 activator: inactive; ATXN2 expr inh: inconclusive; ATXN viability: inconclusive; Nrf2 inh: inconclusive; A549 viability: inconclusive

What do the screens show for `COCC(=O)OC1CCn2c1nc1c2C(=O)C(C)=C(NC(C)=O)C1=O` (stereo not drawn)?
Nrf2 activator: inactive; ATXN2 expr inh: 10µM; Nrf2 inh: inconclusive; A549 viability: inconclusive

What do the screens show for `O=C(CCl)N1c2ccccc2SCC1c1ccccc1` (stereo not drawn)?
Nrf2 activator: inactive; ATXN2 expr inh: inconclusive; ATXN viability: 20µM; Nrf2 inh: 26µM; A549 viability: inconclusive

Results for COc1cc2c(=O)c(C(=O)c3ccc(C)c(C)c3)cn(Cc3ccc(F)cc3)c2cc1OC ?
Nrf2 activator: inactive; ATXN2 expr inh: inactive; ATXN viability: inconclusive; Nrf2 inh: inactive; A549 viability: inactive

How did COc1ccc(C(C(=O)NC2CCCCC2)N(C(=O)CCl)c2ccc(OC)cc2)cc1 (stereo not drawn) do in these assays?
Nrf2 activator: inactive; ATXN2 expr inh: 3.55µM; ATXN viability: 3.98µM; Nrf2 inh: inconclusive; A549 viability: inactive

Results for C[C@@H](c1ccccc1)N1C[C@@H](COCc2ccccc2)Oc2cc(N3CC[C@@H](N(C)C)C3)ccc2S1(=O)=O ?
Nrf2 activator: inactive; ATXN2 expr inh: 28µM; ATXN viability: 20µM

What do the screens show for `Oc1ccc2c(c1)oc1cc(O)ccc12`?
Nrf2 activator: 12.6µM; ATXN2 expr inh: inactive; ATXN viability: inconclusive; Nrf2 inh: inconclusive; A549 viability: inactive[1.84 µM]

Results for CC(NC(=O)Nc1nnc(C(F)(F)F)s1)(C(F)(F)F)C(F)(F)F ?
Nrf2 activator: inactive; ATXN2 expr inh: inconclusive; ATXN viability: inconclusive; Nrf2 inh: 5.17µM; A549 viability: 16.4µM

What do the screens show for `COc1ccc(C2CC(C(F)(F)F)n3nc(C(=O)NCc4c(C)nn(C)c4C)c(Cl)c3N2)cc1` (stereo not drawn)?
Nrf2 activator: inactive; ATXN2 expr inh: inconclusive; ATXN viability: inactive; Nrf2 inh: 20.6µM; A549 viability: inactive

What do the screens show for `COc1ccc(-c2ccc(C(=O)Nc3cccc(Oc4ccccc4)c3)c3occc23)c(C)c1`?
Nrf2 activator: inactive; ATXN2 expr inh: inactive; ATXN viability: inactive

What do the screens show for `COc1cccc(NC(=O)CN2CCN(c3ccccc3F)CC2)c1`?
Nrf2 activator: inactive; ATXN2 expr inh: inactive; ATXN viability: inactive; A549 viability: inactive

What do the screens show for `COc1ccc(OC2CCN(S(=O)(=O)c3ccccc3)CC2)cc1`?
Nrf2 activator: inactive; ATXN2 expr inh: inconclusive; ATXN viability: inactive; Nrf2 inh: inactive; A549 viability: inactive

What do the screens show for `Cc1cccc(NC(=O)c2ccc(-c3nc(CSc4ccccc4)c(C)o3)cc2)c1C`?
Nrf2 activator: inactive; ATXN2 expr inh: inactive; ATXN viability: inconclusive; Nrf2 inh: 13µM; A549 viability: inactive

Results for COc1ccc2sc3cccc(NCCN(C)C)c3c(=O)c2c1 ?
Nrf2 activator: inactive; ATXN2 expr inh: inactive; ATXN viability: inactive

What do the screens show for `Nc1nc(Cl)cc(N2CCCC2)n1`?
Nrf2 activator: inactive; ATXN2 expr inh: inactive; ATXN viability: inactive; Nrf2 inh: inconclusive; A549 viability: inactive

What do the screens show for `O=C(Nc1ccc2c(c1)CCCN2C(=O)c1cccs1)c1ccccc1`?
Nrf2 activator: inactive; ATXN2 expr inh: inconclusive; ATXN viability: inactive; Nrf2 inh: inactive; A549 viability: inactive

Assay outcomes: PubChem, National Center for Advancing Translational Sciences (NCATS)
